Experimental data from paper PMC5836133, “The intracellular immune receptor Rx1 regulates the DNA-binding activity of a Golden2-like transcription factor”.
The full ranking holds about 16,000 sequences; the median of “e-score” is about -0.044, and the highest 2% start at about 0.38. This excerpt belongs to a sample that is enriched for the highest values.

Biological target: T1, GST-NbGlk1(82-244) (Nicotiana benthamiana)
T1 chain: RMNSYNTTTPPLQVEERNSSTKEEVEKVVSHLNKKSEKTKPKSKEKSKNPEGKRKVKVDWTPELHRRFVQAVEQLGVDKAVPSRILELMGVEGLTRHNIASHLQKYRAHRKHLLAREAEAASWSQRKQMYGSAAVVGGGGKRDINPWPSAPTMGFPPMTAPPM
Experiment: protein-binding microarray; NbGlk1 is a Golden2-like transcription factor of Nicotiana benthamiana; high values mean tight binding
Details: protein: recombinant; tags: GST (pTH6838); dsDNA, one strand shown

Sequence	binding signal [E-score]
CAAATATA	0.245 ± 0.00998
AAGCGATC	0.294 ± 0.0444
ATATTGAG	0.214 ± 0.00643
AGATCACG	0.26 ± 0.003
AATGATAT	0.224 ± 0.0384
ATTTTCTC	0.316 ± 0.054
ATATGAAA	0.266 ± 0.036
AAAATCCA	0.454 ± 0.016
ATTCCATG	0.229 ± 0.0434
ATATCACC	0.277 ± 0.0211
ATATCAAT	0.281 ± 0.00703
AAAATTTC	0.276 ± 0.00552
AGATTTAC	0.349 ± 0.00929
ATCGCGTC	0.285 ± 0.0397
ATCTGATA	0.345 ± 0.00479
AGGGGATC	0.316 ± 0.0502
ATCCTCGA	0.224 ± 0.0852
CAGATTCA	0.293 ± 0.0151
ATAATCGA	0.216 ± 0.00243
ACGAGATC	0.41 ± 0.00651
CAAATCTA	0.412 ± 0.0148
ATCAGAAT	0.275 ± 0.0769
ATCTTAAT	0.321 ± 0.00718
AAGATTAC	0.454 ± 0.0269
ATTATATA	0.215 ± 0.115
ATACTGTA	0.274 ± 0.0926

Sequence	binding signal [E-score]
ATATCGAC	0.32 ± 0.00903
ATCACGTA	0.257 ± 0.0112
AATCTGAC	0.417 ± 0.0317
AGAAATAT	0.3621 ± 0.00196
ATGCGTAA	0.21 ± 0.0884
AAGGTAAT	0.217 ± 0.0574
ACGAATCG	0.283 ± 0.0452
AACCAGAT	0.301 ± 0.00304
ATATTGCA	0.225 ± 0.111
ATAATCGC	0.207 ± 0.0834
ATAGAATC	0.397 ± 0.032
ATCCCAAG	0.206 ± 0.0761
AATCATGA	0.254 ± 0.0429
ACCGGATA	0.262 ± 0.0765
AATCTGCG	0.444 ± 0.00526
ATCCGGTA	0.286 ± 0.0898
CAAATTAC	0.275 ± 0.0131
ATATGCAT	0.219 ± 0.0814
ACAAATCA	0.262 ± 0.0406
ATTTTTAG	0.235 ± 0.0033
AAATCTGA	0.469
ATATCCAT	0.43 ± 0.00596
AATATTGG	0.202 ± 0.105
CACGGATA	0.231 ± 0.0138
AATCCCCC	0.215 ± 0.101
AATATCCC	0.339 ± 0.0252

Sequence	binding signal [E-score]
ACAATCTC	0.373 ± 0.047
AATCCGCG	0.396 ± 0.0375
AATCTACT	0.406 ± 0.0108
CAGATACC	0.318 ± 0.0659
ACGATCGC	0.252 ± 0.0832
ATCCGCTA	0.353 ± 0.0323
ACGTGATC	0.232 ± 0.0142
ATCTCAAT	0.245 ± 0.0732
AATCTGGC	0.416 ± 0.0222
ATTCTTCC	0.221 ± 0.0993
AAATATTA	0.313 ± 0.0186
AAGATCTA	0.356 ± 0.00732
ATCGGCAA	0.216 ± 0.00468
ATTCGCGA	0.318 ± 0.058
AGGGAATC	0.477 ± 0.0128
ATGGGAAT	0.296 ± 0.0441
AGAATATA	0.267 ± 0.0326
AGAGAATC	0.4789 ± 0.00191
AATCTAGG	0.4332 ± 0.00364
ATCCACCC	0.255 ± 0.0461
AATCTACA	0.401 ± 0.0303
AATCAAGG	0.258 ± 0.0284
ATAAAATA	0.22 ± 0.00301
AGATACCG	0.364 ± 0.0644
ATCCCCAT	0.277 ± 0.00736
AACGTATC	0.322 ± 0.0281

Sequence	binding signal [E-score]
ATATCTGA	0.399 ± 0.00857
AGATTGTG	0.421 ± 0.0279
CAAATTCA	0.203 ± 0.0475
ATCCGGAT	0.422 ± 0.0228
AATCTGGT	0.443 ± 0.0103
ATACAGAA	0.221 ± 0.0562
ATATCTGG	0.401 ± 0.00925
ATACGCTA	0.239 ± 0.0564
AATCTATC	0.366 ± 0.0334
AAAATCTT	0.447 ± 0.0196
AGAGAGAT	0.241 ± 0.0533
CAGATTGC	0.4754 ± 0.00468
ATATTTTG	0.274 ± 0.0771
AATATGAT	0.222 ± 0.00614
AATTGCGC	0.227 ± 0.0136
ACTAAATC	0.213 ± 0.00269
AAGCAAAT	0.207 ± 0.0438
ATTACTAG	0.207 ± 0.0664
ATCTTCCA	0.319 ± 0.0516
ATTCTCAG	0.32 ± 0.0298
AAATCAGC	0.363 ± 0.0041
AATCGCGT	0.352 ± 0.0711
AATCCATA	0.3787 ± 0.000904
AGAGATCT	0.411 ± 0.0152
AAGATCAT	0.214 ± 0.0212
ATATCCCC	0.36 ± 0.0106

Sequence	binding signal [E-score]
AACAGAAT	0.301 ± 0.106
ATCTGGAG	0.225 ± 0.0674
CAAGATTC	0.406 ± 0.00476
AATCACGT	0.304 ± 0.0574
ACGGATAC	0.2607 ± 0.00125
ATCCAGCC	0.215 ± 0.0455
AATCCTTG	0.336 ± 0.0164
AAATATAT	0.326 ± 0.0239
ACCAAGAT	0.289 ± 0.0649
AATCTACG	0.38 ± 0.0162
AATTTTAG	0.222 ± 0.0121
ACGAATCT	0.403 ± 0.0288
AAAACTTA	0.223 ± 0.0511
ATCTCATA	0.291 ± 0.0411
AAATTTCC	0.305 ± 0.0382
ATCTGTTA	0.295 ± 0.102
CAATATCC	0.337 ± 0.0344
AATAGAGA	0.257 ± 0.00976
ATAGATCC	0.21 ± 0.00109
ATTCCATA	0.257 ± 0.00403
CACAATCC	0.366 ± 0.0571
AAAGAATC	0.432 ± 0.00665
ATCATAAA	0.232 ± 0.00949
ATTTCGGA	0.309 ± 0.0179
ATTGCGAC	0.346 ± 0.0296
ATTTGCCA	0.358 ± 0.051

Sequence	binding signal [E-score]
ATATCTCC	0.388 ± 0.0404
CAAAATAA	0.205 ± 0.0749
AAATACGC	0.2039 ± 0.00167
CACGATTC	0.3711 ± 0.000458
AAAAGAAT	0.267 ± 0.0274
AAATCGTG	0.365 ± 0.0286
ATATCCAC	0.393
AAAATACG	0.286 ± 0.0671
ATCTCAAA	0.337 ± 0.00799
AGTAAGAA	0.214 ± 0.0216
ATCCTACA	0.298 ± 0.0179
AGATCTTC	0.428 ± 0.0156
ATAGAGAT	0.276 ± 0.0241
AAGGATTG	0.247 ± 0.0253
AATATCGT	0.322 ± 0.0372
AATCAGAG	0.229 ± 0.0948
ACGTATAA	0.241 ± 0.0276
AATCAGGC	0.2903 ± 0.0023
ATACGCAA	0.311 ± 0.105
AATCAGTG	0.266 ± 0.0198
AATTGAAA	0.226 ± 0.0522
AATCGTCT	0.277 ± 0.0759
AAAATCTC	0.4529 ± 0.00114
AATCGATG	0.268 ± 0.0785
AACTAGAT	0.208 ± 0.0834
AACGGATA	0.215 ± 0.0275

Sequence	binding signal [E-score]
ATATACAG	0.262 ± 0.0848
AAGATCCT	0.339 ± 0.00784
AATCCTGG	0.3628 ± 0.00311
AAATATCT	0.407 ± 0.0254
ATGGATTG	0.21 ± 0.0605
ATCGCGGC	0.208 ± 0.0886
AAGATTTG	0.3926 ± 0.000402
AGATTTAG	0.276 ± 0.0684
AAATCGGC	0.302 ± 0.0126
AAATCTGG	0.466 ± 0.00695
ATTTTACG	0.213 ± 0.082
ATAAAGAT	0.279 ± 0.0792
ACAGTATC	0.304 ± 0.0326
ATTACGAC	0.351 ± 0.0302
AATCCCCG	0.362 ± 0.0401
AAAATTCG	0.282 ± 0.0182
ATATCTTA	0.408 ± 0.0113
AATCTGCT	0.37 ± 0.0413
ACAATCCA	0.3331 ± 0.000895
ATATCCTA	0.416 ± 0.0447
ATATAATC	0.297 ± 0.00596
